# Results as given in the supplement of paper PMC4466140.
# Target: AgAbp1
# Test: SPOT peptide array binding signal intensity (averaged, normalized) (arbitrary units (background-subtracted, floor 0; scale differs between SH3 domains)); higher = stronger binding of the SH3 domain to the peptide
# Procedure, shortened: (§1)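 GST-fused SH3 domains, from four yeast species, were produced in E. coli BL21(DE3) and captured on glutathione Sepharose. Membranes of cellulose carrying synthetic 15-mer peptides, in which cysteines had been replaced by serines, were exposed to each domain at 10 μg/ml overnight at 4°C in TBS-based blocking buffer. After anti-GST antibody, an HRP anti-mouse secondary and luminol, spots were imaged and quantified using Genespotter. Binding signal is normalized and background-subtracted spot intensity, averaged over replicates, in arbitrary units that differ between domains.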
row,Binder,SPOT peptide array binding signal intensity
1,IRMPSNPALPKKLLN,194

# Target: AgBbc1
# Test: as above
# Procedure, shortened: as §1
row,Binder,SPOT peptide array binding signal intensity
1,IRMPSNPALPKKLLN,40

# Target: AgBem1-D1
# Test: as above
# Procedure, shortened: as §1
row,Binder,SPOT peptide array binding signal intensity
1,IRMPSNPALPKKLLN,431

# Target: AgBzz1-D1
# Test: as above
# Procedure, shortened: as §1
row,Binder,SPOT peptide array binding signal intensity
1,IRMPSNPALPKKLLN,10

# Target: AgBzz1-D2
# Test: as above
# Procedure, shortened: as §1
row,Binder,SPOT peptide array binding signal intensity
1,IRMPSNPALPKKLLN,10

# Target: AgCyk3
# Test: as above
# Procedure, shortened: as §1
row,Binder,SPOT peptide array binding signal intensity
1,IRMPSNPALPKKLLN,1

# Target: AgFus1
# Test: as above
# Procedure, shortened: as §1
row,Binder,SPOT peptide array binding signal intensity
1,IRMPSNPALPKKLLN,806

# Target: AgHof1
# Test: as above
# Procedure, shortened: as §1
row,Binder,SPOT peptide array binding signal intensity
1,IRMPSNPALPKKLLN,59.5

# Target: AgHse1
# Test: as above
# Procedure, shortened: as §1
row,Binder,SPOT peptide array binding signal intensity
1,IRMPSNPALPKKLLN,367

# Target: AgLsb1
# Test: as above
# Procedure, shortened: as §1
row,Binder,SPOT peptide array binding signal intensity
1,IRMPSNPALPKKLLN,2.5

# Target: AgLsb4
# Test: as above
# Procedure, shortened: as §1
row,Binder,SPOT peptide array binding signal intensity
1,IRMPSNPALPKKLLN,21.5

# Target: AgMyo5
# Test: as above
# Procedure, shortened: as §1
row,Binder,SPOT peptide array binding signal intensity
1,IRMPSNPALPKKLLN,1.75

# Target: AgNbp2
# Test: as above
# Procedure, shortened: as §1
row,Binder,SPOT peptide array binding signal intensity
1,IRMPSNPALPKKLLN,308

# Target: AgRvs167
# Test: as above
# Procedure, shortened: as §1
row,Binder,SPOT peptide array binding signal intensity
1,IRMPSNPALPKKLLN,2.33

# Target: AgSho1
# Test: as above
# Procedure, shortened: as §1
row,Binder,SPOT peptide array binding signal intensity
1,IRMPSNPALPKKLLN,852

# Target: AgSla1-D1-D2
# Test: as above
# Procedure, shortened: as §1
row,Binder,SPOT peptide array binding signal intensity
1,IRMPSNPALPKKLLN,16

# Target: AgSla1-D3
# Test: as above
# Procedure, shortened: as §1
row,Binder,SPOT peptide array binding signal intensity
1,IRMPSNPALPKKLLN,7.5

# Target: CaAbp1-D1
# Test: as above
# Procedure, shortened: as §1
row,Binder,SPOT peptide array binding signal intensity
1,IRMPSNPALPKKLLN,616

# Target: CaAbp1-D2
# Test: as above
# Procedure, shortened: as §1
row,Binder,SPOT peptide array binding signal intensity
1,IRMPSNPALPKKLLN,1080

# Target: CaBbc1
# Test: as above
# Procedure, shortened: as §1
row,Binder,SPOT peptide array binding signal intensity
1,IRMPSNPALPKKLLN,126

# Target: CaBem1-D1
# Test: as above
# Procedure, shortened: as §1
row,Binder,SPOT peptide array binding signal intensity
1,IRMPSNPALPKKLLN,444

# Target: CaBzz1-D1
# Test: as above
# Procedure, shortened: as §1
row,Binder,SPOT peptide array binding signal intensity
1,IRMPSNPALPKKLLN,314

# Target: CaBzz1-D2
# Test: as above
# Procedure, shortened: as §1
row,Binder,SPOT peptide array binding signal intensity
1,IRMPSNPALPKKLLN,247

# Target: CaCyk3
# Test: as above
# Procedure, shortened: as §1
row,Binder,SPOT peptide array binding signal intensity
1,IRMPSNPALPKKLLN,15

# Target: CaFus1
# Test: as above
# Procedure, shortened: as §1
row,Binder,SPOT peptide array binding signal intensity
1,IRMPSNPALPKKLLN,1400

# Target: CaHof1
# Test: as above
# Procedure, shortened: as §1
row,Binder,SPOT peptide array binding signal intensity
1,IRMPSNPALPKKLLN,≤ 0

# Target: CaHse1
# Test: as above
# Procedure, shortened: as §1
row,Binder,SPOT peptide array binding signal intensity
1,IRMPSNPALPKKLLN,504

# Target: CaLsb1
# Test: as above
# Procedure, shortened: as §1
row,Binder,SPOT peptide array binding signal intensity
1,IRMPSNPALPKKLLN,15.5

# Target: CaLsb4
# Test: as above
# Procedure, shortened: as §1
row,Binder,SPOT peptide array binding signal intensity
1,IRMPSNPALPKKLLN,692

# Target: CaMyo5
# Test: as above
# Procedure, shortened: as §1
row,Binder,SPOT peptide array binding signal intensity
1,IRMPSNPALPKKLLN,97.5

# Target: CaNbp2
# Test: as above
# Procedure, shortened: as §1
row,Binder,SPOT peptide array binding signal intensity
1,IRMPSNPALPKKLLN,1060

# Target: CaRvs167
# Test: as above
# Procedure, shortened: as §1
row,Binder,SPOT peptide array binding signal intensity
1,IRMPSNPALPKKLLN,65.7

# Target: CaRvs167-3
# Test: as above
# Procedure, shortened: as §1
row,Binder,SPOT peptide array binding signal intensity
1,IRMPSNPALPKKLLN,3.5

# Target: CaSho1
# Test: as above
# Procedure, shortened: as §1
row,Binder,SPOT peptide array binding signal intensity
1,IRMPSNPALPKKLLN,2070

# Target: CaSla1-D1-D2
# Test: as above
# Procedure, shortened: as §1
row,Binder,SPOT peptide array binding signal intensity
1,IRMPSNPALPKKLLN,476

# Target: CaSla1-D3
# Test: as above
# Procedure, shortened: as §1
row,Binder,SPOT peptide array binding signal intensity
1,IRMPSNPALPKKLLN,424

# Target: ScAbp1
# Test: as above
# Procedure, shortened: as §1
row,Binder,SPOT peptide array binding signal intensity
1,IRMPSNPALPKKLLN,104

# Target: ScBbc1
# Test: as above
# Procedure, shortened: as §1
row,Binder,SPOT peptide array binding signal intensity
1,IRMPSNPALPKKLLN,9.5

# Target: ScBem1-D1
# Test: as above
# Procedure, shortened: as §1
row,Binder,SPOT peptide array binding signal intensity
1,IRMPSNPALPKKLLN,2

# Target: ScBzz1-D1
# Test: as above
# Procedure, shortened: as §1
row,Binder,SPOT peptide array binding signal intensity
1,IRMPSNPALPKKLLN,17

# Target: ScBzz1-D2
# Test: as above
# Procedure, shortened: as §1
row,Binder,SPOT peptide array binding signal intensity
1,IRMPSNPALPKKLLN,29

# Target: ScCyk3
# Test: as above
# Procedure, shortened: as §1
row,Binder,SPOT peptide array binding signal intensity
1,IRMPSNPALPKKLLN,6

# Target: ScFus1
# Test: as above
# Procedure, shortened: as §1
row,Binder,SPOT peptide array binding signal intensity
1,IRMPSNPALPKKLLN,805

# Target: ScHof1
# Test: as above
# Procedure, shortened: as §1
row,Binder,SPOT peptide array binding signal intensity
1,IRMPSNPALPKKLLN,5.5

# Target: ScHse1
# Test: as above
# Procedure, shortened: as §1
row,Binder,SPOT peptide array binding signal intensity
1,IRMPSNPALPKKLLN,89.5

# Target: ScLsb1
# Test: as above
# Procedure, shortened: as §1
row,Binder,SPOT peptide array binding signal intensity
1,IRMPSNPALPKKLLN,102

# Target: ScLsb2
# Test: as above
# Procedure, shortened: as §1
row,Binder,SPOT peptide array binding signal intensity
1,IRMPSNPALPKKLLN,≤ 0

# Target: ScLsb3
# Test: as above
# Procedure, shortened: as §1
row,Binder,SPOT peptide array binding signal intensity
1,IRMPSNPALPKKLLN,769

# Target: ScLsb4
# Test: as above
# Procedure, shortened: as §1
row,Binder,SPOT peptide array binding signal intensity
1,IRMPSNPALPKKLLN,296

# Target: ScMyo3
# Test: as above
# Procedure, shortened: as §1
row,Binder,SPOT peptide array binding signal intensity
1,IRMPSNPALPKKLLN,35.2

# Target: ScMyo5
# Test: as above
# Procedure, shortened: as §1
row,Binder,SPOT peptide array binding signal intensity
1,IRMPSNPALPKKLLN,2

# Target: ScNbp2
# Test: as above
# Procedure, shortened: as §1
row,Binder,SPOT peptide array binding signal intensity
1,IRMPSNPALPKKLLN,509

# Target: ScPex13
# Test: as above
# Procedure, shortened: as §1
row,Binder,SPOT peptide array binding signal intensity
1,IRMPSNPALPKKLLN,195

# Target: ScRvs167
# Test: as above
# Procedure, shortened: as §1
row,Binder,SPOT peptide array binding signal intensity
1,IRMPSNPALPKKLLN,32.5

# Target: ScSho1
# Test: as above
# Procedure, shortened: as §1
row,Binder,SPOT peptide array binding signal intensity
1,IRMPSNPALPKKLLN,1060

# Target: ScSla1-D1-D2
# Test: as above
# Procedure, shortened: as §1
row,Binder,SPOT peptide array binding signal intensity
1,IRMPSNPALPKKLLN,544

# Target: ScSla1-D3
# Test: as above
# Procedure, shortened: as §1
row,Binder,SPOT peptide array binding signal intensity
1,IRMPSNPALPKKLLN,277

# Target: SpAbp1-D1
# Test: as above
# Procedure, shortened: as §1
row,Binder,SPOT peptide array binding signal intensity
1,IRMPSNPALPKKLLN,268

# Target: SpBbc1
# Test: as above
# Procedure, shortened: as §1
row,Binder,SPOT peptide array binding signal intensity
1,IRMPSNPALPKKLLN,5

# Target: SpBzz1-D1
# Test: as above
# Procedure, shortened: as §1
row,Binder,SPOT peptide array binding signal intensity
1,IRMPSNPALPKKLLN,700

# Target: SpBzz1-D2
# Test: as above
# Procedure, shortened: as §1
row,Binder,SPOT peptide array binding signal intensity
1,IRMPSNPALPKKLLN,41

# Target: SpCyk3
# Test: as above
# Procedure, shortened: as §1
row,Binder,SPOT peptide array binding signal intensity
1,IRMPSNPALPKKLLN,4

# Target: SpHof1
# Test: as above
# Procedure, shortened: as §1
row,Binder,SPOT peptide array binding signal intensity
1,IRMPSNPALPKKLLN,53.2

# Target: SpHof1-2
# Test: as above
# Procedure, shortened: as §1
row,Binder,SPOT peptide array binding signal intensity
1,IRMPSNPALPKKLLN,30

# Target: SpHof1-3
# Test: as above
# Procedure, shortened: as §1
row,Binder,SPOT peptide array binding signal intensity
1,IRMPSNPALPKKLLN,22.8

# Target: SpHse1
# Test: as above
# Procedure, shortened: as §1
row,Binder,SPOT peptide array binding signal intensity
1,IRMPSNPALPKKLLN,294

# Target: SpLsb1
# Test: as above
# Procedure, shortened: as §1
row,Binder,SPOT peptide array binding signal intensity
1,IRMPSNPALPKKLLN,16.8

# Target: SpLsb4
# Test: as above
# Procedure, shortened: as §1
row,Binder,SPOT peptide array binding signal intensity
1,IRMPSNPALPKKLLN,1170

# Target: SpMyo1
# Test: as above
# Procedure, shortened: as §1
row,Binder,SPOT peptide array binding signal intensity
1,IRMPSNPALPKKLLN,67.5

# Target: SpNbp2
# Test: as above
# Procedure, shortened: as §1
row,Binder,SPOT peptide array binding signal intensity
1,IRMPSNPALPKKLLN,241

# Target: SpPex13
# Test: as above
# Procedure, shortened: as §1
row,Binder,SPOT peptide array binding signal intensity
1,IRMPSNPALPKKLLN,136

# Target: SpRvs167
# Test: as above
# Procedure, shortened: as §1
row,Binder,SPOT peptide array binding signal intensity
1,IRMPSNPALPKKLLN,107

# Target: SpSla1-D1-D2
# Test: as above
# Procedure, shortened: as §1
row,Binder,SPOT peptide array binding signal intensity
1,IRMPSNPALPKKLLN,17.5

# Target: SpSla1-D3
# Test: as above
# Procedure, shortened: as §1
row,Binder,SPOT peptide array binding signal intensity
1,IRMPSNPALPKKLLN,477
